# In PMC7862700, “An all-to-all approach to the identification of sequence-specific readers for epigenetic DNA modifications on cytosine”:
# Experiments:
# Assay in all cases: DAPPL (digital affinity profiling via proximity ligation, sequencing); 10 mM Tris-HCl pH 7.5, 50 mM NaCl, 1 mM DTT, 4% glycerol, room temperature, 30 min; GST-TFs on glutathione beads, 16-mer random dsDNA library, 0.1% formaldehyde crosslink after washing; high values mean tight binding
# FEV = molecular target: T1, FEV (Homo sapiens, UniProt Q99581 1-238); settings: protein: recombinant; tags: N-terminal GST; dsDNA, one strand shown
# T1 sequence: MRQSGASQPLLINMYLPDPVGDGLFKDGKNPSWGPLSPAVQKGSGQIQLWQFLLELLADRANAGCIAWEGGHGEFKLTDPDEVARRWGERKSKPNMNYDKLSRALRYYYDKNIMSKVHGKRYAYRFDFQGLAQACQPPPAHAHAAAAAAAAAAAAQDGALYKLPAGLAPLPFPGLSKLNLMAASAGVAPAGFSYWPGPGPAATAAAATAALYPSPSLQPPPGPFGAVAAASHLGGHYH
# Summary of the method: (§1)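 Binding signal is each hexamer's read frequency for a factor divided by its frequency in the tag-only sample. The factors were GST-fused human transcription factors from yeast, captured on glutathione beads, DNA-barcoded and pooled with that sample. Pools were incubated with 200 nmole of a random double-stranded 16-mer DNA library in Tris/NaCl/DTT/glycerol buffer at room temperature for 30 min, then washed, crosslinked with 0.1% formaldehyde, proximity-ligated with BsaI/T4 ligase (1 h, 37 °C), PCR-amplified and sequenced on an Illumina NextSeq500.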
# ETV5 = ETV5 (Homo sapiens, UniProt P41161 1-510); settings: protein: recombinant; tags: N-terminal GST; dsDNA, one strand shown
# Summary of the method: as §1
# HSF1 = HSF1 (Homo sapiens, UniProt Q00613 1-529); settings: protein: recombinant; tags: N-terminal GST; chain copies: 3; dsDNA, one strand shown
# Summary of the method: as §1
# SPIC = molecular target: T2, SPIC (Homo sapiens, UniProt Q8N5J4 1-248); settings: protein: recombinant; tags: N-terminal GST; dsDNA, one strand shown
# T2 sequence: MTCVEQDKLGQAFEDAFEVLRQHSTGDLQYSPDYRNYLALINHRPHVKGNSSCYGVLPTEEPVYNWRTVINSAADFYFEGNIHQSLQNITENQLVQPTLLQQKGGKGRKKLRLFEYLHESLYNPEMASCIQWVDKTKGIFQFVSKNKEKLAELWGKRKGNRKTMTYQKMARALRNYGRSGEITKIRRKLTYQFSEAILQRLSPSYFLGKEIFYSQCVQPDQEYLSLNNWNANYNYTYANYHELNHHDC
# Summary of the method: as §1
# ELF4 = ELF4 (Homo sapiens, UniProt Q99607 1-663); settings: protein: recombinant; tags: N-terminal GST; dsDNA, one strand shown
# Summary of the method: as §1
# ELK4 = molecular target: T3, ELK4 (Homo sapiens, UniProt P28324-2 1-405); settings: protein: recombinant; tags: N-terminal GST; dsDNA, one strand shown
# T3 sequence: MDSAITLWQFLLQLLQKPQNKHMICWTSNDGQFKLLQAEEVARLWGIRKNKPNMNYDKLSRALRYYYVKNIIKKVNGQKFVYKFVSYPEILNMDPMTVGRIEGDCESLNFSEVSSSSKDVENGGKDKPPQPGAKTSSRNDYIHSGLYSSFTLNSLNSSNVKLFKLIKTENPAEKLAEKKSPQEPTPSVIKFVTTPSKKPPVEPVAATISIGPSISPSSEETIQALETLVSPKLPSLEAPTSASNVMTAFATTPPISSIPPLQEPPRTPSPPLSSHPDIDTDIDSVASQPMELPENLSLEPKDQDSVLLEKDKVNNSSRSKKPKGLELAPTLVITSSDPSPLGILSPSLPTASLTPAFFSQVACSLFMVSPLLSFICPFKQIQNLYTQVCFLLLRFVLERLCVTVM
# Summary of the method: as §1
# ETV2 = molecular target: T4, ETV2 (Homo sapiens, UniProt O00321 1-342); settings: protein: recombinant; tags: N-terminal GST; dsDNA, one strand shown
# T4 sequence: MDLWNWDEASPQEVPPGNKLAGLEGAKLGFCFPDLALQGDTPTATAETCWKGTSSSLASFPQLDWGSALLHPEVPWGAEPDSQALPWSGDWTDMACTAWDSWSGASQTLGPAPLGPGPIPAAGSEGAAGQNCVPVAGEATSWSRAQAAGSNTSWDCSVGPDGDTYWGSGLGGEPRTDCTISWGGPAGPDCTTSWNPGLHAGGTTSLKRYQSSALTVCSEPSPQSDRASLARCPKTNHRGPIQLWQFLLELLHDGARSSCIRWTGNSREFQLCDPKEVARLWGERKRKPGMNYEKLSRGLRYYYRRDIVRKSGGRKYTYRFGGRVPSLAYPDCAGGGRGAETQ
# Summary of the method: as §1
# ELF3 = molecular target: T5, ELF3 (Homo sapiens, UniProt P78545 1-371); settings: protein: recombinant; tags: N-terminal GST; dsDNA, one strand shown
# T5 sequence: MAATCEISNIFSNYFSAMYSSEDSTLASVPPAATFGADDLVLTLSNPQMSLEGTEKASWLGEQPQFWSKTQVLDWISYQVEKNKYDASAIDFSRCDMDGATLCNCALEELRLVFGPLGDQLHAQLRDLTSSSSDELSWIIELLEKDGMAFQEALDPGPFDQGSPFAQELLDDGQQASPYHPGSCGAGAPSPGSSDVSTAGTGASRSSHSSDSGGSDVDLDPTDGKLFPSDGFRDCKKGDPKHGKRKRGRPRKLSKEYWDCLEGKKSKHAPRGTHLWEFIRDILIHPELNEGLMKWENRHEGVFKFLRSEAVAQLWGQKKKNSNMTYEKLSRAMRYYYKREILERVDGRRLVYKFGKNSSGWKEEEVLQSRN
# Summary of the method: as §1
# CRX = CRX (Homo sapiens, UniProt O43186 1-299); settings: protein: recombinant; tags: N-terminal GST; dsDNA, one strand shown
# Summary of the method: as §1
# ETV1 = ETV1 (Homo sapiens, UniProt P50549 1-477); settings: protein: recombinant; tags: N-terminal GST; dsDNA, one strand shown
# Summary of the method: as §1
# ERF = molecular target: T6, ERF (Homo sapiens, UniProt P50548 1-548); settings: protein: recombinant; tags: N-terminal GST; dsDNA, one strand shown
# T6 sequence: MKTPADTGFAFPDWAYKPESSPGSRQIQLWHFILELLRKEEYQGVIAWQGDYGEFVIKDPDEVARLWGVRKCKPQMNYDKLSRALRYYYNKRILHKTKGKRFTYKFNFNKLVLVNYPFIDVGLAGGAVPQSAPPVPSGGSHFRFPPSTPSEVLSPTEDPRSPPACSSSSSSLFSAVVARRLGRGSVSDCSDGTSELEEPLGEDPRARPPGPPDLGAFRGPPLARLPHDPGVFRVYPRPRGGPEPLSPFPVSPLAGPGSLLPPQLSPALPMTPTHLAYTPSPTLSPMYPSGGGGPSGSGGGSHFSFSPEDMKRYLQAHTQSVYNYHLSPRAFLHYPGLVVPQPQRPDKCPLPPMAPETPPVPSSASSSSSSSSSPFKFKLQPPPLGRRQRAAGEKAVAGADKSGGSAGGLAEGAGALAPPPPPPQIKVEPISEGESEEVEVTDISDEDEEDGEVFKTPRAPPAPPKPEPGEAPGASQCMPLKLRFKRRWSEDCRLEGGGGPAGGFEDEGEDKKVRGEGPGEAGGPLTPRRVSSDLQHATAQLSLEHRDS
# Summary of the method: as §1
# ETV3L = molecular target: T7, ETV3L (Homo sapiens, UniProt Q6ZN32 1-361); settings: protein: recombinant; tags: N-terminal GST; dsDNA, one strand shown
# T7 sequence: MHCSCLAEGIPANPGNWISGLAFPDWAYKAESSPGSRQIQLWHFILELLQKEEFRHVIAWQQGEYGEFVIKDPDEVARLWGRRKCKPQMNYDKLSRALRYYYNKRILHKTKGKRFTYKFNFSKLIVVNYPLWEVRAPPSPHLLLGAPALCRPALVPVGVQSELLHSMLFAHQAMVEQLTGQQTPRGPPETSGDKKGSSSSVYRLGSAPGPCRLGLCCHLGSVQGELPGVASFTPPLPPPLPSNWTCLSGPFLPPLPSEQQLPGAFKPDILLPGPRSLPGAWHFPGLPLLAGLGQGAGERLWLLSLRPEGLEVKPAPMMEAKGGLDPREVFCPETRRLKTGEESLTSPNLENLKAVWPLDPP
# Summary of the method: as §1
# ETS2 = molecular target: T8, ETS2 (Homo sapiens, UniProt P15036 1-469); settings: protein: recombinant; tags: N-terminal GST; dsDNA, one strand shown
# T8 sequence: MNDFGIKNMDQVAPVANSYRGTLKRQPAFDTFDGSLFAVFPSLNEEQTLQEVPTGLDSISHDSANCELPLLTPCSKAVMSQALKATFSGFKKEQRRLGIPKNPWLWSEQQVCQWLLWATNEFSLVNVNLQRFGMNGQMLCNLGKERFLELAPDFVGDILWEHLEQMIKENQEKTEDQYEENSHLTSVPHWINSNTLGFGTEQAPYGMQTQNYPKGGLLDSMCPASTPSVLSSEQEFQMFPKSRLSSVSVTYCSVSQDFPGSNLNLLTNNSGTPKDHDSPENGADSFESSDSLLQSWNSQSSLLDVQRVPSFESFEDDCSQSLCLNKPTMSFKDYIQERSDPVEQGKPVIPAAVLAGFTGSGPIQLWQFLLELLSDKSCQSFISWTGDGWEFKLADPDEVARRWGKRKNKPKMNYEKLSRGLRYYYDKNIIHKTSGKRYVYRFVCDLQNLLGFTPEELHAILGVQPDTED
# Summary of the method: as §1
# SPDEF = molecular target: T9, SPDEF (Homo sapiens, UniProt O95238 1-335); settings: protein: recombinant; tags: N-terminal GST; dsDNA, one strand shown
# T9 sequence: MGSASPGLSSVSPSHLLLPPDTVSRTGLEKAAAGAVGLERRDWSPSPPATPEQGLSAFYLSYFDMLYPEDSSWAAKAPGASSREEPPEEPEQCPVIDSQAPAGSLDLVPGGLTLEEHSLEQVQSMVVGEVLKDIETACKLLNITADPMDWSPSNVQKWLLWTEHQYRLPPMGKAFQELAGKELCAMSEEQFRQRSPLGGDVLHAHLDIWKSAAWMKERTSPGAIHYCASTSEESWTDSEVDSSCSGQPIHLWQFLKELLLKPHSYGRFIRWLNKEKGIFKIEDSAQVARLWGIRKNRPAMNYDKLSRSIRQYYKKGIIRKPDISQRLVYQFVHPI
# Summary of the method: as §1
# ETV7 = molecular target: T10, ETV7 (Homo sapiens, UniProt Q9Y603 1-341); settings: protein: recombinant; tags: N-terminal GST; dsDNA, one strand shown
# T10 sequence: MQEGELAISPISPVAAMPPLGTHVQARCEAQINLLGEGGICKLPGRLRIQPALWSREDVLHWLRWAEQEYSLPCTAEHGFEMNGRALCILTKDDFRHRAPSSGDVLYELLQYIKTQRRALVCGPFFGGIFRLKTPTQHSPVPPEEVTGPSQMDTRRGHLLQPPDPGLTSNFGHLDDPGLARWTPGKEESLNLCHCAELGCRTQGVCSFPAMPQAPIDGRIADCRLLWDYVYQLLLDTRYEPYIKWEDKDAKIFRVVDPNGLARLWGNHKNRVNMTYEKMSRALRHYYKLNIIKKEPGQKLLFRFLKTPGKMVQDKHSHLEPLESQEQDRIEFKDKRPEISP
# Summary of the method: as §1
# ELF5 = molecular target: T11, ELF5 (Homo sapiens, UniProt Q9UKW6-2 1-255); settings: protein: recombinant; tags: N-terminal GST; dsDNA, one strand shown
# T11 sequence: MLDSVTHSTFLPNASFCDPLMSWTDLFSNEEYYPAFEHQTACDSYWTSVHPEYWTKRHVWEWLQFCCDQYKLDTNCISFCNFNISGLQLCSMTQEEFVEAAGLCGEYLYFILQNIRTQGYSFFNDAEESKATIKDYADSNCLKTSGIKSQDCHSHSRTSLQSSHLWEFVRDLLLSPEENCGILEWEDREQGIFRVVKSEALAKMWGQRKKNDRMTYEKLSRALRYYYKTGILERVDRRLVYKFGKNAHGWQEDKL
# Summary of the method: as §1
# ETV3 = molecular target: T12, ETV3 (Homo sapiens, UniProt P41162-2 1-143); settings: protein: recombinant; tags: N-terminal GST; dsDNA, one strand shown
# T12 sequence: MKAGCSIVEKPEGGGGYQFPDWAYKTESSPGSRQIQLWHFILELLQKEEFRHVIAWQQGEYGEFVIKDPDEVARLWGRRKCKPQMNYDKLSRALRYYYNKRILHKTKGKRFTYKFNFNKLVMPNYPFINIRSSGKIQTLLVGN
# Summary of the method: as §1
# ETV6 = ETV6 (Homo sapiens, UniProt P41212 1-452); settings: protein: recombinant; tags: N-terminal GST; dsDNA, one strand shown
# Summary of the method: as §1
# Chain of ETV1 (P50549 whole entry): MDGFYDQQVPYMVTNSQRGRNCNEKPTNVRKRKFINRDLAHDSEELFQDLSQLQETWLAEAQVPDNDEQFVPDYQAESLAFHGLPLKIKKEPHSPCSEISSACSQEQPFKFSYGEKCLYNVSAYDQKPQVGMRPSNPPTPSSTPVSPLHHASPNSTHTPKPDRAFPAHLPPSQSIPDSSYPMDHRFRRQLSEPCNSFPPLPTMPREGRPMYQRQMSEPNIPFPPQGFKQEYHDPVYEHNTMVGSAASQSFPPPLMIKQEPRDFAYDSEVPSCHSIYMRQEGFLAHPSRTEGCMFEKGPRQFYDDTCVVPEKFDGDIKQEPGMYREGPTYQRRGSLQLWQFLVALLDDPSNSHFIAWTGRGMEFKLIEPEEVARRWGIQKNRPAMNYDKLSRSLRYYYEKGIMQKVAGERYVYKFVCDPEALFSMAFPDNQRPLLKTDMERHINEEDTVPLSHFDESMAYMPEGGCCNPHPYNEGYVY
# Chain of HSF1 (Q00613 whole entry): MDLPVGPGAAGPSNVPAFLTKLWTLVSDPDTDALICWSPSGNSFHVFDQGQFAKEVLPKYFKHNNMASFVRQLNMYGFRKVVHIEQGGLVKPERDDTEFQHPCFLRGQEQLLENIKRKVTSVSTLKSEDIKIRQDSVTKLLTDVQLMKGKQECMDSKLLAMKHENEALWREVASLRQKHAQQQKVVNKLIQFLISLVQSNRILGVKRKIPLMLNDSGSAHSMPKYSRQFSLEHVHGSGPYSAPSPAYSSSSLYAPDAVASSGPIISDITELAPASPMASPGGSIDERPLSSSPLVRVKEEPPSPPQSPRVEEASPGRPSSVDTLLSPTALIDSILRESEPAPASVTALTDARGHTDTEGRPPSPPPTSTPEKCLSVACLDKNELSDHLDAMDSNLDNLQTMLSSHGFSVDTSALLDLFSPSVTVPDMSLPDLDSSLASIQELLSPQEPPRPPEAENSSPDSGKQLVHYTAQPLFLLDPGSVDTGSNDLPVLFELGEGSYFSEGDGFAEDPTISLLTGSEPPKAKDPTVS
# Chain of ETV5 (P41161 whole entry): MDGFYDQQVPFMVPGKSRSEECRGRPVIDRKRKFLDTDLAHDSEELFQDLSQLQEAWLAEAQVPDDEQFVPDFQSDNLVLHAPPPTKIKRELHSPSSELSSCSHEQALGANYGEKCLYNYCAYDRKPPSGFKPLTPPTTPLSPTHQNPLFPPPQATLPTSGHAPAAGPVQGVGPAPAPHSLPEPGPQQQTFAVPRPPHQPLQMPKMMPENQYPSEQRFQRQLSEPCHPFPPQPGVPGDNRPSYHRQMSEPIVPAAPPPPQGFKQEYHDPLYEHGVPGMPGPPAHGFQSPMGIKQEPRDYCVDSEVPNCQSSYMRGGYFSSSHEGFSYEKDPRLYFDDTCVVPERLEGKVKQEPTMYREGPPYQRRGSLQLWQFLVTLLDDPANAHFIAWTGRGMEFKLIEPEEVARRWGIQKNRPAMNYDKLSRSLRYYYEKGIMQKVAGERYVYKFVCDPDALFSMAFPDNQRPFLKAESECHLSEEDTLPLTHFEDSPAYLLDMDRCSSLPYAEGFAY
# Chain of CRX (O43186 whole entry): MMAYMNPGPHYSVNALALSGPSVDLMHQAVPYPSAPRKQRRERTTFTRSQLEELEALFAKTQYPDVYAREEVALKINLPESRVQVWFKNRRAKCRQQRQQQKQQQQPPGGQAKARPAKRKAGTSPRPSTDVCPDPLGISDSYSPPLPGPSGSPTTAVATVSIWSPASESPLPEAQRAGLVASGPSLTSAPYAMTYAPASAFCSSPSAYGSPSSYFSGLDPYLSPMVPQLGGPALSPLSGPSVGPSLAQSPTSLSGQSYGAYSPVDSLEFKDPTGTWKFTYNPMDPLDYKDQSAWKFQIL
# Chain of ELF4 (Q99607 whole entry): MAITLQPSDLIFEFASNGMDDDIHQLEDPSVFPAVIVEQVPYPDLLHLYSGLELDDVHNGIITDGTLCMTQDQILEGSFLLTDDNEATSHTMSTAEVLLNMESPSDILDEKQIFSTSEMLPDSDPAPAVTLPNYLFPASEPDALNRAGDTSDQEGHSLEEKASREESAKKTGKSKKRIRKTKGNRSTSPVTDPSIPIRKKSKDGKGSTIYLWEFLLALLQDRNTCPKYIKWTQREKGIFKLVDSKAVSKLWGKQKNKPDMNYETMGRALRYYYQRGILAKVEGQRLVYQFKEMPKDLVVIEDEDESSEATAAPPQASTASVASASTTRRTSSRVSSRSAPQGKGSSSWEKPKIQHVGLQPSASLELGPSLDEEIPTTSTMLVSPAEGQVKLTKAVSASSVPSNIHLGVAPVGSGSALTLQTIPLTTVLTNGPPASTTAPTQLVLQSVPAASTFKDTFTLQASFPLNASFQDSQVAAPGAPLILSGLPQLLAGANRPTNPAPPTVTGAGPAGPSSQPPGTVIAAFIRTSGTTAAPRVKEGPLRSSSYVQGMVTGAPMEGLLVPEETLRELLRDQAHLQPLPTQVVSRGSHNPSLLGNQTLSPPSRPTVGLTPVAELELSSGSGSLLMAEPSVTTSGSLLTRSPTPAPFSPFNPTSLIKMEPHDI
# Chain of ETV6 (P41212 whole entry): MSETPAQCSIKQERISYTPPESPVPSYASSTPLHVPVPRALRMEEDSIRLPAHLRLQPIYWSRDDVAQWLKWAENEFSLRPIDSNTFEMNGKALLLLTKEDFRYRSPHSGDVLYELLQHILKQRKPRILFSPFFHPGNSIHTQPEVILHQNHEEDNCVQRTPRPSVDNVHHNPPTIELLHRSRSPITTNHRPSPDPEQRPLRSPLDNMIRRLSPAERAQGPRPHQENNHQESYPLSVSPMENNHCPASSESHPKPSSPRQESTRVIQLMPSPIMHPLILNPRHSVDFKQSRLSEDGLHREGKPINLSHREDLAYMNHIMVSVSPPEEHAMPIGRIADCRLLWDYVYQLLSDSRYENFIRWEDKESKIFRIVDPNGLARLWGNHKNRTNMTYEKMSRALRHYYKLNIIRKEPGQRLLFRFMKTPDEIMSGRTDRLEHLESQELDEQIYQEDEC
sequence,measurement,setting,value
CCTCAA,binding signal,FEV,"1.42 fold enrichment (6-mer frequency, TF over GST control)"
same,binding signal,ETV5,"1.42 fold enrichment (6-mer frequency, TF over GST control)"
same,binding signal,HSF1,"1.2 fold enrichment (6-mer frequency, TF over GST control)"
same,binding signal,SPIC,"1.46 fold enrichment (6-mer frequency, TF over GST control)"
same,binding signal,ELF4,"1.38 fold enrichment (6-mer frequency, TF over GST control)"
same,binding signal,ELK4,"1.35 fold enrichment (6-mer frequency, TF over GST control)"
same,binding signal,ETV2,"1.61 fold enrichment (6-mer frequency, TF over GST control)"
same,binding signal,ELF3,"1.54 fold enrichment (6-mer frequency, TF over GST control)"
same,binding signal,CRX,"1.15 fold enrichment (6-mer frequency, TF over GST control)"
same,binding signal,ETV1,"1.42 fold enrichment (6-mer frequency, TF over GST control)"
same,binding signal,ERF,"1.32 fold enrichment (6-mer frequency, TF over GST control)"
same,binding signal,ETV3L,"1.58 fold enrichment (6-mer frequency, TF over GST control)"
same,binding signal,ETS2,"1.39 fold enrichment (6-mer frequency, TF over GST control)"
same,binding signal,SPDEF,"1.38 fold enrichment (6-mer frequency, TF over GST control)"
same,binding signal,ETV7,"1.27 fold enrichment (6-mer frequency, TF over GST control)"
same,binding signal,ELF5,"1.52 fold enrichment (6-mer frequency, TF over GST control)"
same,binding signal,ETV3,"1.48 fold enrichment (6-mer frequency, TF over GST control)"
same,binding signal,ETV6,"1.42 fold enrichment (6-mer frequency, TF over GST control)"
